# Source: PubChem BioAssay (NCATS)
# Several values for one entry are separate records, joined by “and”; a condition that tells them apart may be missing. Identical values can stand only once. Results filed as inconclusive are left out. Entries that show only a call come without a potency. Unmarked numbers belong to inactive results. Activity calls are given as the source filed them. Calls come from the whole dose curve; as a rule, active = well fitted curve in the direction sought with a large enough effect; inconclusive = small, poorly fitted or top-dose-only effect, or another doubt; inactive = no such curve, though single readings can be large; an effect the other way counts as inactive or inconclusive.
# Experiments:
# KB-3-1 = assay: Cytotoxic Profiling of Annotated Libraries Using Quantitative High-Throughput Screening (AID 1296008); conditions: Five cell lines viability, CellTiter-Glo ATP luminescence, 48-72 h; max response: stronger effect = lower value; note: nearly all actives have a fitted effect of over 60% in size; note: potency is the fitted concentration of half-maximal effect
# How it was run: (§1)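 Cells exposed to compounds for 48 or 72 hr at 37 degrees Celsius. Viability read as ATP-coupled luminescence with CellTiter-Glo after 10 min at room temperature.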
# NIH3T3 [1] = assay: as above; conditions: Five cell lines viability, CellTiter-Glo ATP luminescence, 48-72 h; max response: stronger effect = lower value
# How it was run: as §1
# HACAT = assay: qHTS assay to identify novel small-molecules to repurpose for Merkel cell carcinoma treatment (AID 1296009); conditions: MCC and control cell lines, CellTiter-Glo viability, 72 h; at 44.8 µM (top of the series) unless noted; note: nearly all actives have a fitted effect of over 60% in size; note: potency is the fitted concentration of half-maximal effect
# How it was run: (§2)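 Dose-response viability screen; 72 hr exposure at 37 degree celsius; CellTiter-Glo added, 10 min room temperature, luminescence read; RLUs scaled between no-cell and DMSO wells.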
# MCC-13 = assay: as above; conditions: MCC and control cell lines, CellTiter-Glo viability, 72 h; series mostly up to 46 µM
# How it was run: as §2
# MCC-26 = assay: as above; conditions: MCC and control cell lines, CellTiter-Glo viability, 72 h; series mostly up to 46 µM
# How it was run: as §2
# MKL-2 = assay: as above; conditions: MCC and control cell lines, CellTiter-Glo viability, 72 h; series mostly up to 46 µM
# How it was run: as §2
# C33A = assay: Primary qHTS to identify gynecologic anti-cancer compounds using libraries of approved drugs and bioactive compounds (AID 1345084); conditions: Gynecologic cancer cell panel viability, ATPlite luminescence, 48 h; series mostly up to 57.5 µM; note: nearly all actives have a fitted effect of over 55% in size
# How it was run: (§3)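 Luminescence from the ATPlite ATP-monitoring reagent indicates viable cell number; lower signal means cytotoxicity. Cells received compound 16 h after seeding and were exposed for 48 h across five concentrations.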
# CASKI = assay: as above; conditions: Gynecologic cancer cell panel viability, ATPlite luminescence, 48 h; series mostly up to 57.5 µM
# How it was run: as §3
# Es-2 = assay: as above; conditions: Gynecologic cancer cell panel viability, ATPlite luminescence, 48 h; series mostly up to 57.5 µM
# How it was run: as §3
# HeLa = assay: as above; conditions: Gynecologic cancer cell panel viability, ATPlite luminescence, 48 h; series mostly up to 57.5 µM
# How it was run: as §3
# Hek293T [2] = assay: as above; conditions: Gynecologic cancer cell panel viability, ATPlite luminescence, 48 h, control line for the selectivity index; series mostly up to 57.5 µM
# How it was run: as §3
# JEG-3 = assay: as above; conditions: Gynecologic cancer cell panel viability, ATPlite luminescence, 48 h; series mostly up to 57.5 µM
# How it was run: as §3
# OV90 = assay: as above; conditions: Gynecologic cancer cell panel viability, ATPlite luminescence, 48 h; series mostly up to 57.5 µM
# How it was run: as §3
# PA-1 = assay: as above; conditions: Gynecologic cancer cell panel viability, ATPlite luminescence, 48 h; series mostly up to 57.5 µM
# How it was run: as §3
# MKL-1 = assay: qHTS assay to identify novel small-molecules to repurpose for Merkel cell carcinoma treatment (AID 1296009); conditions: MCC and control cell lines, CellTiter-Glo viability, 72 h; series mostly up to 46 µM; note: nearly all actives have a fitted effect of over 60% in size; note: potency is the fitted concentration of half-maximal effect
# How it was run: as §2
# UISO = assay: as above; conditions: MCC and control cell lines, CellTiter-Glo viability, 72 h; series mostly up to 46 µM
# How it was run: as §2
# WaGa = assay: as above; conditions: MCC and control cell lines, CellTiter-Glo viability, 72 h; series mostly up to 46 µM
# How it was run: as §2
# NIH3T3 [3] = assay: as above; conditions: MCC and control cell lines, CellTiter-Glo viability, 72 h; series mostly up to 44.8 µM
# How it was run: as §2
# CAOV3 = assay: Primary qHTS to identify gynecologic anti-cancer compounds using libraries of approved drugs and bioactive compounds (AID 1345084); conditions: Gynecologic cancer cell panel viability, ATPlite luminescence, 48 h; series mostly up to 57.5 µM; note: nearly all actives have a fitted effect of over 55% in size
# How it was run: as §3
# HEK293T [4] = assay: qHTS assay to identify novel small-molecules to repurpose for Merkel cell carcinoma treatment (AID 1296009); conditions: MCC and control cell lines, CellTiter-Glo viability, 72 h; at 44.8 µM (top of the series) unless noted; note: nearly all actives have a fitted effect of over 60% in size; note: potency is the fitted concentration of half-maximal effect
# How it was run: as §2
smiles,measurement,setting,value
CCCCC[C@H](O)C=C[C@H]1[C@H](O)CC(=O)[C@H]1CC=CCCCC(=O)O,outcome,KB-3-1,inactive
same,max response,NIH3T3 [1],-18.8%
same,outcome,HACAT,inactive
same,Potency,MCC-13,inactive
same,Potency,MCC-26,inactive
same,Potency,MKL-2,16.6 µM (active)
same,Potency,C33A,inactive
same,Potency,CASKI,inactive
same,Potency,Es-2,inactive
same,Potency,HeLa,inactive
same,Potency,Hek293T [2],inactive
same,Potency,JEG-3,inactive
same,Potency,OV90,inactive
same,Potency,PA-1,inactive
CNC(=O)c1ccc2c(C(=Nc3cccc(CN(C)C)c3)c3ccccc3)c(O)[nH]c2c1,outcome,KB-3-1,inactive
same,Potency,NIH3T3 [1],16.6 µM (active) and 8.2 µM (active)
same,outcome,HACAT,inactive
same,Potency,MCC-13,inactive
same,Potency,MCC-26,inactive
same,Potency,MKL-1,inactive
same,Potency,UISO,inactive
same,Potency,WaGa,inactive
same,Potency,C33A,inactive
same,Potency,CASKI,inactive
same,Potency,Es-2,inactive
same,Potency,HeLa,inactive
same,Potency,Hek293T [2],inactive
same,Potency,JEG-3,inactive
same,Potency,OV90,inactive
same,Potency,PA-1,inactive
CC[C@H](NC(=O)[C@H](C)NC)C(=O)N1C[C@@H](O)C[C@H]1Cc1c(-c2[nH]c3cc(F)ccc3c2C[C@H]2C[C@H](O)CN2C(=O)[C@H](CC)NC(=O)[C@H](C)NC)[nH]c2cc(F)ccc12,outcome,KB-3-1,inactive
same,outcome,NIH3T3 [1],inactive
same,outcome,HACAT,inactive
same,Potency,MCC-13,inactive
same,Potency,NIH3T3 [3],inactive
same,Potency,UISO,inactive
O=C(Nc1ccccc1)Nc1ccc(-c2ccc(C(=O)[C@H]3CCC[C@H]3C(=O)O)cc2)cc1,max response,KB-3-1,9.29%
same,max response,NIH3T3 [1],3.03%
same,outcome,HACAT,inactive
same,Potency,MCC-13,inactive
same,Potency,MCC-26,inactive
same,Potency,MKL-1,inactive
same,Potency,MKL-2,inactive
same,Potency,UISO,inactive
same,Potency,WaGa,inactive
N=C1SC(=Cc2ccc(-c3ccc4c(c3)C(=O)NC4=O)o2)C(=O)N1c1ccc(Br)cc1,outcome,KB-3-1,inactive
same,max response,NIH3T3 [1],1.79%
same,outcome,HACAT,inactive
same,Potency,MCC-13,inactive
same,Potency,MCC-26,inactive
same,Potency,MKL-1,inactive
same,Potency,UISO,inactive
same,Potency,WaGa,inactive
CC1C(=O)OC2C(O)C34C5CC(C(C)(C)C)C36C(OC(=O)C6O)OC4(C(=O)O5)C12O (stereo not drawn),outcome,KB-3-1,inactive
same,max response,NIH3T3 [1],-22.7%
same,outcome,HACAT,inactive
same,Potency,MCC-13,inactive
same,Potency,MCC-26,inactive
same,Potency,MKL-1,inactive
same,Potency,UISO,inactive
Cc1nc(C(=O)NCC(=O)O)c(O)c2ccc(Oc3ccccc3)cc12,max response,KB-3-1,-6.73% and -11.5%
same,max response,NIH3T3 [1],-5.42% and -6%
same,outcome,HACAT,inactive
same,Potency,MCC-13,inactive
same,Potency,MCC-26,inactive
same,Potency,MKL-1,inactive
same,Potency,MKL-2,inactive
same,Potency,UISO,inactive
same,Potency,WaGa,inactive
same,Potency,C33A,inactive
same,Potency,CAOV3,inactive
same,Potency,CASKI,inactive
same,Potency,Es-2,inactive
same,Potency,HeLa,inactive
same,Potency,Hek293T [2],inactive
same,Potency,JEG-3,inactive
same,Potency,OV90,inactive
same,Potency,PA-1,inactive
Nc1ncnc2c1ncn2[C@@H]1O[C@H](CO)[C@@H](O)[C@@H]1O,outcome,KB-3-1,inactive
same,max response,NIH3T3 [1],3.26%
same,outcome,HACAT,inactive
same,Potency,MCC-13,inactive
same,Potency,MKL-1,14.8 µM (active)
same,Potency,MKL-2,1.66 µM (active)
same,Potency,UISO,inactive
same,Potency,WaGa,1.05 µM (active)
CCOC(=O)c1c(CSc2ccccc2)n(C)c2cc(Br)c(O)c(CN(C)C)c12,max response,KB-3-1,-17.1%
same,max response,NIH3T3 [1],-4.48%
same,outcome,HACAT,inactive
same,Potency,MCC-13,inactive
same,Potency,MCC-26,inactive
same,Potency,MKL-1,inactive
same,Potency,MKL-2,inactive
same,Potency,UISO,inactive
same,Potency,WaGa,inactive
CCOC(=O)[C@@H](N)CCC(=O)N[C@@H](CSCc1ccccc1)C(=O)N[C@@H](C(=O)OCC)c1ccccc1,max response,KB-3-1,-0.167%
same,max response,NIH3T3 [1],1.31%
same,outcome,HACAT,inactive
same,Potency,MCC-13,inactive
same,Potency,MCC-26,inactive
same,Potency,UISO,inactive
same,Potency,WaGa,inactive
CC1CCN(c2cc(N3CCN(C)CC3)ccc2NC(=O)c2cc(C#N)c[nH]2)CC1,max response,KB-3-1,9% and 4.39%
same,max response,NIH3T3 [1],3.51% and 0.269%
same,outcome,HACAT,inactive
same,Potency,MCC-13,inactive
same,Potency,MKL-1,inactive
same,Potency,MKL-2,inactive
same,Potency,UISO,inactive
same,Potency,WaGa,inactive
same,Potency,C33A,inactive
same,Potency,CAOV3,inactive
same,Potency,CASKI,inactive
same,Potency,Es-2,inactive
same,Potency,HeLa,inactive
same,Potency,Hek293T [2],inactive
same,Potency,JEG-3,inactive
same,Potency,OV90,inactive
same,Potency,PA-1,inactive
CCOC(=O)N1CCN([N+]([O-])=NOc2cc(ON=[N+]([O-])N3CCN(C(=O)OCC)CC3)c([N+](=O)[O-])cc2[N+](=O)[O-])CC1,outcome,KB-3-1,inactive
same,outcome,NIH3T3 [1],inactive
same,outcome,HACAT,inactive
same,Potency,MKL-2,23.5 µM (active)
same,Potency,NIH3T3 [3],inactive
C=C1c2cccc(O)c2C(O)=C2C(=O)[C@@]3(O)C(O)=C(C(N)=O)C(=O)[C@@H](N(C)C)[C@@H]3[C@@H](O)[C@H]12,max response,KB-3-1,1.29%
same,max response,NIH3T3 [1],-2.7%
same,outcome,HACAT,inactive
same,Potency,MCC-13,inactive
same,Potency,MCC-26,inactive
same,Potency,MKL-1,inactive
same,Potency,UISO,inactive
same,Potency,WaGa,inactive
CC1(C)[C@H]2CC[C@]3(C)[C@@H](C(=O)C=C4[C@@H]5C[C@@](C)(C(=O)O)CC[C@]5(C)CC[C@]43C)[C@@]2(C)CC[C@@H]1O,max response,KB-3-1,1.07%
same,max response,NIH3T3 [1],-8.32%
same,outcome,HACAT,inactive
same,Potency,MCC-13,inactive
same,Potency,MKL-1,inactive
same,Potency,MKL-2,inactive
same,Potency,UISO,inactive
same,Potency,WaGa,inactive
CNC(=O)c1c(-c2ccc(F)cc2)oc2cc(N(CCO)S(C)(=O)=O)c(C3CC3)cc12,max response,KB-3-1,-0.402%
same,max response,NIH3T3 [1],-17.1%
same,outcome,HEK293T [4],inactive
same,Potency,C33A,inactive
same,Potency,CASKI,inactive
same,Potency,Es-2,inactive
same,Potency,HeLa,inactive
same,Potency,Hek293T [2],inactive
same,Potency,JEG-3,inactive
same,Potency,OV90,inactive
same,Potency,PA-1,inactive
O=C1CCCC(=O)C1C(=O)c1ccc(C(F)(F)F)cc1[N+](=O)[O-],max response,KB-3-1,8.25%
same,max response,NIH3T3 [1],-10%
same,Potency,MCC-13,inactive
same,Potency,MCC-26,inactive
same,Potency,MKL-1,inactive
same,Potency,MKL-2,inactive
same,Potency,UISO,inactive
same,Potency,WaGa,inactive
CC(NCCc1ccc(O)cc1)C(O)c1ccc(O)cc1 (stereo not drawn),max response,KB-3-1,-1.97%
same,outcome,NIH3T3 [1],inactive
same,Potency,MCC-13,inactive
same,Potency,MCC-26,inactive
same,Potency,MKL-1,inactive
same,Potency,MKL-2,inactive
same,Potency,NIH3T3 [3],inactive
same,Potency,UISO,inactive
same,Potency,WaGa,inactive
